Test results as given in PubChem BioAssay (EPA / NIEHS).
Inconclusive results are not listed. Active and inactive are the calls of the source. Rule for the calls, unless noted: active = hit-call score of the fitted dose curve at least 0.9, where 1 is the maximum; inactive = score below 0.9.

Key:
[1] = biological target: Glucocorticoid receptor (Homo sapiens) (UniProt P04150); test: ATG_GR_TRANS: Attagene TRANS-FACTORIAL HepG2 Assay for human Glucocorticoid Receptor (GR) (AID 2282978; active = hit-call score of the fitted dose curve at least 0.9, where 1 is the maximum;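 note: activators score as hits since higher reporter transcript over DMSO is fitted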); conditions: HepG2 Attagene TRANS GR reporter, mRNA transcription
How it was run: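 Fluorescent capillary-electrophoresis quantitation of reporter mRNA is the readout, taken 24 h after dosing human HepG2 cells carrying transiently transfected GAL4-UAS reporter units activated by chimeric NR-GAL4 fusions; activity scored as induction over DMSO.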

[2] = biological target: Bile acid receptor (Homo sapiens) (UniProt Q96RI1); test: ATG_FXR_TRANS: Attagene TRANS-FACTORIAL HepG2 Assay for Farnesoid X Receptor (FXR) (AID 2282979; active = hit-call score of the fitted dose curve at least 0.9, where 1 is the maximum;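 note: hits raise reporter mRNA above DMSO so AC50 marks FXR activation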); conditions: HepG2 Attagene TRANS FXR-GAL4 reporter transcription
How it was run: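 Reporter transcripts from transfected HepG2 cells were measured 24 h after dosing, using RT-PCR with capillary electrophoresis of 6-FAM-labelled fragments. The read-out reflects activity of exogenous FXR-Gal4 chimera on GAL4-UAS units, with induction relative to DMSO.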

[3] = biological target: Oxysterols receptor LXR-alpha (Homo sapiens) (UniProt Q13133); test: ATG_LXRa_TRANS: Attagene TRANS-FACTORIAL HepG2 Assay for human Liver X Receptor alpha (LXRa) (AID 2282980; active = hit-call score of the fitted dose curve at least 0.9, where 1 is the maximum); conditions: HepG2 Attagene TRANS reporter, LXRa transactivation
How it was run: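 Chemical-induced reporter mRNA measured by RT-PCR with fluorescent labelling and capillary electrophoresis after 24 h dosing of transiently transfected HepG2 cells expressing exogenous NR-Gal4 chimeras; increases scored against DMSO baseline.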

[4] = biological target: Oxysterols receptor LXR-beta (Homo sapiens) (UniProt P55055); test: ATG_LXRb_TRANS: Attagene TRANS-FACTORIAL HepG2 Assay for human Liver X Receptor beta (LXRb) (AID 2282981; active = hit-call score of the fitted dose curve at least 0.9, where 1 is the maximum); conditions: HepG2 Attagene TRANS GAL4-LXRb reporter, mRNA
How it was run: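 After 24 h chemical treatment of transfected HepG2 cells carrying exogenous NR-Gal4 chimeras, reporter mRNA was quantified by fluorescent RT-PCR and capillary electrophoresis; activity taken as increase over DMSO controls.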

[5] = biological target: Hepatocyte nuclear factor 4-alpha (Homo sapiens) (UniProt P41235); test: ATG_HNF4a_TRANS: Attagene TRANS-FACTORIAL HepG2 Assay for human Hepatocyte Nuclear Factor 4 alpha (HNF4a) (AID 2282982; active = hit-call score of the fitted dose curve at least 0.9, where 1 is the maximum); conditions: HepG2 HNF4a transactivation reporter, mRNA readout
How it was run: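 Activity of an exogenous HNF4a–Gal4 fusion scored as induced GAL4-UAS reporter transcripts after 24 h chemical exposure of transfected human HepG2 cells. Read-out via RT-PCR with 6-FAM labelling and capillary electrophoresis; rise over DMSO baseline.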

[6] = ATG_M_06_TRANS: Attagene TRANS-FACTORIAL HepG2 Assay for M06 Transcription Factor (Internal Marker) (AID 2282983; active = hit-call score of the fitted dose curve at least 0.9, where 1 is the maximum); conditions: HepG2 Attagene TRANS M06 internal marker reporter
How it was run: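 Background-control reporter readout: after 24 h chemical exposure of transiently transfected HepG2 (GAL4-UAS reporter units), mRNA quantified by RT-PCR with fluorescent labeling and capillary electrophoresis. Gain-of-signal fitting against DMSO baseline.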

[7] = ATG_M_32_TRANS: Attagene TRANS-FACTORIAL HepG2 Assay for M32 Transcription Factor (Internal Marker) (AID 2282984; active = hit-call score of the fitted dose curve at least 0.9, where 1 is the maximum); conditions: HepG2 Attagene TRANS M32 internal marker reporter
How it was run: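 Internal background reporter in transfected HepG2: after 24 h chemical exposure, RNA reverse-transcribed, reporter cDNA amplified, fluorescently labelled and HpaI-cut, then sized by capillary electrophoresis. Gain of signal fitted against DMSO control.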

[8] = biological target: Transcriptional activator Myb (Homo sapiens) (UniProt P10242); test: ATG_Myb_CIS: Attagene CIS-FACTORIAL HepG2 Assay for human Myeloblastosis (Myb) Proto-Oncogene Transcription Factor (AID 2282986); conditions: HepG2 Attagene CIS-FACTORIAL Myb reporter transcription; actives raise or lower the signal
How it was run: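 Reporter transcript levels, quantified by fluorescent RT-PCR and capillary electrophoresis, serve as the read-out. Transfected HepG2 cells carrying cis-promoter reporter units are dosed for 24 hours, and curves are fitted bidirectionally against DMSO controls.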

[9] = biological target: Nuclear respiratory factor 1 (Homo sapiens) (UniProt Q16656); test: ATG_NRF1_CIS: Attagene CIS-FACTORIAL HepG2 Assay for human Nuclear Respiratory Factor 1 (NRF1) Orphan Gene (AID 2282987); conditions: HepG2 NRF1 cis-element reporter, Attagene multiplex; actives raise or lower the signal
How it was run: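 Multiplexed cis-reporter assay, HepG2 cells, 24 h treatment. Total RNA → oligo(dT) RT → PCR with reporter-specific primers → 6-FAM primer extension → HpaI cut → CE. Bidirectional fit vs DMSO.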

[10] = ATG_NFI_CIS: Attagene CIS-FACTORIAL HepG2 Assay for human Nuclear Factor I (NFI) (AID 2282989); conditions: HepG2 cis-regulatory reporter, NFI response element transcription; actives raise or lower the signal
How it was run: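 Transient MRTU transfection of HepG2 → 24 h chemical dosing → total RNA, oligo(dT) RT → PCR, 6-FAM primer extension, HpaI cut → capillary electrophoresis. Endpoint fitted bidirectionally relative to DMSO.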

[11] = biological target: Myc proto-oncogene protein (Homo sapiens) (UniProt P01106); test: ATG_Myc_CIS: Attagene CIS-FACTORIAL HepG2 Assay for human Myelocytomatosis (Myc) Proto-Oncogene Transcription Factor (AID 2282990); conditions: HepG2, Attagene cis-reporter transcription factor activity; actives raise or lower the signal
How it was run: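 Cells of the HepG2 human liver line bear multiple cis-driven reporter transcription units. Reporter mRNA after 24 h exposure is reverse-transcribed, amplified, labelled and resolved by capillary electrophoresis, with gain- or loss-of-signal fitting relative to DMSO.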

[12] = ATG_NF_kB_CIS: Attagene CIS-FACTORIAL HepG2 Assay for human Nuclear Factor Kappa B (NF-kB) (AID 2282991); conditions: HepG2 Attagene cis-factorial NF-kB reporter mRNA; actives raise or lower the signal
How it was run: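 Transient MRTU transfection of human HepG2 liver cells → 24 h chemical exposure → total RNA, oligo(dT) RT → PCR, 6-FAM primer extension, HpaI digest 2 h 37 C → CE fragment analysis. Bidirectional fitting, DMSO negative control.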

[13] = ATG_NRF2_ARE_CIS: Attagene CIS-FACTORIAL HepG2 Assay for human Nuclear Factor Erythroid 2 Related Factor 2 (NFR2) response to Antioxidant Response Elements (ARE) (AID 2282992); conditions: HepG2 Attagene ARE/NRF2 reporter, transcription factor activity; actives raise or lower the signal
How it was run: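 Endogenous transcription factor activity read out as reporter transcript levels (RT-PCR plus capillary electrophoresis, fluorescence) in transiently transfected HepG2 cells. Measured at 24 h after dosing; gain or loss of signal fitted versus DMSO.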

[14] = ATG_Oct_MLP_CIS: Attagene CIS-FACTORIAL HepG2 Assay for human Octamer-Binding Transcription Factor (Oct) (AID 2282993); conditions: HepG2 Attagene cis-factorial Oct reporter, mRNA; actives raise or lower the signal
How it was run: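 Transient MRTU transfection of HepG2 → 24 h compound treatment → RNA isolation, reverse transcription, PCR → 6-FAM primer extension, HpaI digest → capillary electrophoresis. Activity fitted both directions against DMSO.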

[15] = biological target: Cellular tumor antigen p53 (Homo sapiens) (UniProt P04637); test: ATG_p53_CIS: Attagene CIS-FACTORIAL HepG2 Assay for human p53 Transcription Factor (AID 2282994); conditions: HepG2 p53 cis-element reporter, Attagene mRNA; actives raise or lower the signal
How it was run: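 Endogenous p53 activity read in transiently transfected HepG2 from a cis-element-driven reporter transcript after 24 h exposure. RNA reverse-transcribed, PCR-amplified, fluorescently labelled and sized by capillary electrophoresis; gain or loss fitted against DMSO baseline.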

[16] = BSK_3C_uPAR: BioMAP Diversity Plus: 3C Assay for Urokinase-type plasminogen activator receptor (uPAR) Biomarker Activity (AID 2282998); conditions: BioMAP 3C HUVEC, uPAR biomarker ELISA; actives raise or lower the signal
How it was run: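 ELISA readout of uPAR on human vascular endothelium (umbilical vein primary cells), taken 24 h after chemical dosing. Increases and decreases are both fitted relative to DMSO vehicle.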

[17] = BSK_3C_VCAM1: BioMAP Diversity Plus: 3C Assay for Vascular cell adhesion molecule 1 (VCAM1) Biomarker Activity (AID 2282999); conditions: BioMAP 3C HUVEC, VCAM1 ELISA, cytokine-stimulated; actives raise or lower the signal
How it was run: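 Activity fitted in both directions relative to DMSO, with ELISA measurement of the surface marker on primary HUVEC (3C) at 24 h post-treatment; parallel SRB staining (0.1% SRB, TCA-fixed, 560 nm) flagged overt cytotoxicity.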

[18] = BSK_4H_Eotaxin3: BioMAP Diversity Plus: 4H Assay for Eotaxin 3 Biomarker Activity (AID 2283000); conditions: primary human endothelial cells (HUVEC); actives raise or lower the signal;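 for outcome: CCL26 protein level quantified by ELISA in parallel with SRB cytotoxicity check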
How it was run: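 Human umbilical vein endothelial cells (BSK_4H system) dosed with test chemical; Eotaxin-3 (CCL26) measured by ELISA 24 h after dosing. Bidirectional curve fitting relative to DMSO negative control as baseline.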

Sequence of Glucocorticoid receptor (Homo sapiens) (P04150 whole entry, looked up, the tested form may be a part): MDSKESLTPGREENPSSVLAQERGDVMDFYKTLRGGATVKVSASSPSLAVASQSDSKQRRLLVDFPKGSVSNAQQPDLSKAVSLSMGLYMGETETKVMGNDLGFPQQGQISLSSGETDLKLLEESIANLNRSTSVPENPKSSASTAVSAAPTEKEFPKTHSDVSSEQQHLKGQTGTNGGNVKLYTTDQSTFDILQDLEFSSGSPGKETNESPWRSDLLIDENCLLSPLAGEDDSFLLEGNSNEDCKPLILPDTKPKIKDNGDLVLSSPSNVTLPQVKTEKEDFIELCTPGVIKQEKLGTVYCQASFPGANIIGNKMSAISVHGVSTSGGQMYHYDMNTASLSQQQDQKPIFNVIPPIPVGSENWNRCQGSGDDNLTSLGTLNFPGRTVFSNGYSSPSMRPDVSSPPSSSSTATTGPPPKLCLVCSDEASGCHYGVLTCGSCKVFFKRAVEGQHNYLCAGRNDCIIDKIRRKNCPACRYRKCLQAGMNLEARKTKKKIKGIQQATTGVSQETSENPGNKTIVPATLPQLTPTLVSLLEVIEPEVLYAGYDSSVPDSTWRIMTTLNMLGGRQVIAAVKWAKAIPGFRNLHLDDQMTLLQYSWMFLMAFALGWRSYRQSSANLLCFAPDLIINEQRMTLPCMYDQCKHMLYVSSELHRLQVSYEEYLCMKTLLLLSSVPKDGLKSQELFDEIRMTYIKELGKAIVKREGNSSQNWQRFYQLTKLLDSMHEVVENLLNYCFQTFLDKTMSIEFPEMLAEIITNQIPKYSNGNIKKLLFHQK
Sequence of Oxysterols receptor LXR-beta (Homo sapiens) (P55055 whole entry, looked up, the tested form may be a part): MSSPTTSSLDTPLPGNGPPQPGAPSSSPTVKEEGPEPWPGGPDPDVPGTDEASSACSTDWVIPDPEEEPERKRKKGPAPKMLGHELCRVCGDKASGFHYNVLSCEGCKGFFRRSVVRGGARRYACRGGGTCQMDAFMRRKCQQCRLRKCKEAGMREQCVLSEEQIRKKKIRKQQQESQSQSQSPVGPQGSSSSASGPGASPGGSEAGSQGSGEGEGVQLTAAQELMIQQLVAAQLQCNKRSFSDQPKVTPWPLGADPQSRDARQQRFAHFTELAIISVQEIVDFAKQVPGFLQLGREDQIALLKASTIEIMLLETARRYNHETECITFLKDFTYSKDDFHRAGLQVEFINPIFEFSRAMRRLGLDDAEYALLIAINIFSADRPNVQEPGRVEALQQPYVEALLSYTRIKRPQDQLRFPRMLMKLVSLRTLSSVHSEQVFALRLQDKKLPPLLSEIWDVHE
Sequence of Oxysterols receptor LXR-alpha (Homo sapiens) (Q13133 whole entry, looked up, the tested form may be a part): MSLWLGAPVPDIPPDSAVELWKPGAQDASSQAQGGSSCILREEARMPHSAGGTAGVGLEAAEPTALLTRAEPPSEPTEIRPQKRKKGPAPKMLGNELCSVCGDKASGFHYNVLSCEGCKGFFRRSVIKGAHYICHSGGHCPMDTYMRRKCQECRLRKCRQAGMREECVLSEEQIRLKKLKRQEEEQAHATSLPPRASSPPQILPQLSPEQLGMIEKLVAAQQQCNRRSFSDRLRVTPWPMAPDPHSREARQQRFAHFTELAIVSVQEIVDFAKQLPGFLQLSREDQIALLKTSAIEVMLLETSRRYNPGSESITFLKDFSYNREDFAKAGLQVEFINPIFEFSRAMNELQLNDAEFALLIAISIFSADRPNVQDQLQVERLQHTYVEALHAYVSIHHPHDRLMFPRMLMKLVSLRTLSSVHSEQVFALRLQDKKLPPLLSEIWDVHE
Sequence of Myc proto-oncogene protein (Homo sapiens) (P01106 whole entry, looked up): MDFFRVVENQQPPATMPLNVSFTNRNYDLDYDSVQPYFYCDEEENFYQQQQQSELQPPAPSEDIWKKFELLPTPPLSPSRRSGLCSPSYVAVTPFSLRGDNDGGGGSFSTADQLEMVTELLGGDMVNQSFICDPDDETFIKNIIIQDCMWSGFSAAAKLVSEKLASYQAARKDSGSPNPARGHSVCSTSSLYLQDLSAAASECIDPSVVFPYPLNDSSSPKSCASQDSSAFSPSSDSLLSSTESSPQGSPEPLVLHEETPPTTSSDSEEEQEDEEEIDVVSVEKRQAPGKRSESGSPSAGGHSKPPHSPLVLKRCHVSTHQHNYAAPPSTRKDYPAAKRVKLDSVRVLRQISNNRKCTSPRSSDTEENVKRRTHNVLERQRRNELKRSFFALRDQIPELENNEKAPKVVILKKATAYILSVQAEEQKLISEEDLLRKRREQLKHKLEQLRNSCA
Sequence of Nuclear respiratory factor 1 (Homo sapiens) (Q16656 whole entry, looked up): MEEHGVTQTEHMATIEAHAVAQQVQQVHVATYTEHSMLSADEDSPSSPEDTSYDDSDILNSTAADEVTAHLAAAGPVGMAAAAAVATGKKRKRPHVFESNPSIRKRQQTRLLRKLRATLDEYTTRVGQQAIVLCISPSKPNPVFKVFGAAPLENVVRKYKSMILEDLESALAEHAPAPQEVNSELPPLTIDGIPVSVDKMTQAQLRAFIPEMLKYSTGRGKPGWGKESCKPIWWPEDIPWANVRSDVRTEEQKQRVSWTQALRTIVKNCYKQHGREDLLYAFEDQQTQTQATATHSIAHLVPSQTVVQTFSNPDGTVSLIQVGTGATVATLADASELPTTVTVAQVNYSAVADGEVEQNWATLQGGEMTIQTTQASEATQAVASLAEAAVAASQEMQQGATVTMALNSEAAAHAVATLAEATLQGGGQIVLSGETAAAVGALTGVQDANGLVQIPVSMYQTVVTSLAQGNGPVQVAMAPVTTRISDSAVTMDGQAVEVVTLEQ
Sequence of Transcriptional activator Myb (Homo sapiens) (P10242 whole entry, looked up): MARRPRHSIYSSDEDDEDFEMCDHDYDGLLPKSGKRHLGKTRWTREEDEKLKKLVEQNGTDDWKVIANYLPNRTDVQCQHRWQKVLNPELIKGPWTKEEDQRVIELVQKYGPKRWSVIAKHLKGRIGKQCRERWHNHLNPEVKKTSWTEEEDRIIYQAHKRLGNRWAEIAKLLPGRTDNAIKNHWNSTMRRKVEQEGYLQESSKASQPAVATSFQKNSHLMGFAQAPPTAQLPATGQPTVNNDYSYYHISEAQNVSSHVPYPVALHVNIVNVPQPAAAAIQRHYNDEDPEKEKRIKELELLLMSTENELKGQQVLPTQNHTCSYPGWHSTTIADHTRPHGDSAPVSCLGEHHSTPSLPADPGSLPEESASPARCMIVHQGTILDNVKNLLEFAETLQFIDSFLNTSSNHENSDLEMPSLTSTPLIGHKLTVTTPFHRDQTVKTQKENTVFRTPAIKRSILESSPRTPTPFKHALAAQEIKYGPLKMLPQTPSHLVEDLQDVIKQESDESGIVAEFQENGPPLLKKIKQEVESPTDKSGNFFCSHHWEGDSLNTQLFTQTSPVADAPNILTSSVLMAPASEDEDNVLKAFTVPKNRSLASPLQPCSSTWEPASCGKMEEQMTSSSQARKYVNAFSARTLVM
Sequence of Cellular tumor antigen p53 (Homo sapiens) (P04637 whole entry, looked up): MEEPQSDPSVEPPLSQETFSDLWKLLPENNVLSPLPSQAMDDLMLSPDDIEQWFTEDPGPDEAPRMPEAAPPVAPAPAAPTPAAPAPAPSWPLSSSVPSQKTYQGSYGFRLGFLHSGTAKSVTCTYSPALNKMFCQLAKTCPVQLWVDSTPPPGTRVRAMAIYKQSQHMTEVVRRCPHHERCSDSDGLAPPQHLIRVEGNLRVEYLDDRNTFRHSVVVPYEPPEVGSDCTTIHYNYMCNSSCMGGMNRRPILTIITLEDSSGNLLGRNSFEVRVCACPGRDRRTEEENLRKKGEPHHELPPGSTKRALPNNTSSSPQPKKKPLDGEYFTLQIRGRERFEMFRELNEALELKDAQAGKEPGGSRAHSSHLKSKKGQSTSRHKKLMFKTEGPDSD
Sequence of Hepatocyte nuclear factor 4-alpha (Homo sapiens) (P41235 whole entry, looked up, the tested form may be a part): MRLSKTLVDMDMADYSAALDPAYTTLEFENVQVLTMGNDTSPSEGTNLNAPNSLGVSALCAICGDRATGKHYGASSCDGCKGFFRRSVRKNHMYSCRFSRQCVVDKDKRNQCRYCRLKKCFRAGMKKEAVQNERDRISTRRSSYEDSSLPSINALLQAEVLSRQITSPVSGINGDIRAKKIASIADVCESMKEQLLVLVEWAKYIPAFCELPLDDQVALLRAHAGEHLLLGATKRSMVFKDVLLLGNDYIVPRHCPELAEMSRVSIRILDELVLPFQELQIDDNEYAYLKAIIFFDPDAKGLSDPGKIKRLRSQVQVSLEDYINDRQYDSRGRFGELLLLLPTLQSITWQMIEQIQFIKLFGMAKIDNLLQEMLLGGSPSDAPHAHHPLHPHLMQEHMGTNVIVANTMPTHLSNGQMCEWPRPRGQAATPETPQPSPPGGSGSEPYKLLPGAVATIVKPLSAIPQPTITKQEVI
Sequence of Bile acid receptor (Homo sapiens) (Q96RI1 whole entry, looked up, the tested form may be a part): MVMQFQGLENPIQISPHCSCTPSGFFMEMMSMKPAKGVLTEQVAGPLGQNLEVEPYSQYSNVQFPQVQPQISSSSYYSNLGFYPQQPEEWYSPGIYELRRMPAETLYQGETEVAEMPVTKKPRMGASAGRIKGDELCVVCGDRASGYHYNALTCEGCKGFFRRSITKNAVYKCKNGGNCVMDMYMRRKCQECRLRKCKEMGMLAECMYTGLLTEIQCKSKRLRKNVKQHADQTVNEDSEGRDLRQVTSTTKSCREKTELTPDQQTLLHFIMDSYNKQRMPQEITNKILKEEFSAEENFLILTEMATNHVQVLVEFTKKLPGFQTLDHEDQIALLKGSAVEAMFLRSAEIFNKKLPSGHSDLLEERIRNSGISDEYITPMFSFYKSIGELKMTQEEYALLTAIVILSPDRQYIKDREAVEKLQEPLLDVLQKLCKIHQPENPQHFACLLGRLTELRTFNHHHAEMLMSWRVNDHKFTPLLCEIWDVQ

c1ccc(C[n+]2cccc3ccccc32)cc1
outcome [1]: inactive | outcome [2]: inactive | outcome [3]: inactive | outcome [4]: inactive | outcome [5]: inactive | outcome [6]: inactive | outcome [7]: inactive | outcome [8]: inactive | outcome [9]: inactive | outcome [10]: inactive | outcome [11]: inactive | outcome [12]: inactive | AC50 [13]: 67.9 µM (active) | outcome [14]: inactive | outcome [15]: inactive | outcome [16]: inactive | outcome [17]: inactive | outcome [18]: inactive

Cc1ccc2oc(CN(Cc3ccccc3)C(=O)Nc3c(F)cc(F)cc3F)c(-c3ccc(Cl)cc3)c2c1
outcome [1]: inactive | outcome [3]: inactive | outcome [4]: inactive | outcome [5]: inactive | outcome [6]: inactive | outcome [7]: inactive | outcome [8]: inactive | outcome [9]: inactive | outcome [10]: inactive | outcome [11]: inactive | outcome [12]: inactive | outcome [13]: inactive | outcome [14]: inactive | outcome [15]: inactive | AC50 [16]: 10.8 µM (active) | outcome [17]: inactive | outcome [18]: inactive

Cc1c2ccccc2c(C)c2c1ccc1ccccc12
outcome [1]: inactive | outcome [2]: inactive | outcome [3]: inactive | outcome [4]: inactive | outcome [6]: inactive | outcome [7]: inactive | outcome [8]: inactive | outcome [9]: inactive | outcome [10]: inactive | AC50 [11]: 64.1 µM (active) | outcome [12]: inactive | AC50 [13]: 12.4 µM (active) | outcome [14]: inactive | outcome [15]: inactive | AC50 [16]: 15.2 µM (active) | AC50 [17]: 20 µM (active) | AC50 [18]: 28.6 µM (active)
